Screen size: about 1,500 compounds; about 460 (31%) were called active. Not shown: some 1% with an inconclusive outcome.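 Rule for the calls: active = curve reaches 40% activation over neutral controls at an AC40 no higher than the top valid tested concentration; inconclusive = no clear call, values can overlap the other calls; inactive = signal moving opposite to the expected increase, and the rest.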 These entries were drawn from the full list. Entries with a potency or affinity are not part of this list.
Test: GLuc-reported insulin release enhancers, glucose-stimulated beta cells – cell-based, INS-1E, Gaussia luciferase, luminescence, cherry-pick, set 2, dose response (AID 977607);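 note: 0% = median of the plate neutral control wells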
Conditions: INS-1E GLuc insulin secretion reporter, 2-3 h, stronger effect = higher value; at 35 µM, 100% = signal doubled over neutral wells unless noted

Max activation, inactive:
O=C1CC(=O)Nc2cc(S(=O)(=O)NCc3cccs3)ccc2N1 -18.8% [at 0.0016 µM, 100% = signal doubled over neutral wells]
CCOC(=O)c1c(S(=O)(=O)NCCc2ccc(OC)c(OC)c2)c(C)n(C)c1C -18.5% [at 0.135 µM, 100% = signal doubled over neutral wells]
COc1ccc(CCNC(=O)C(=O)NN=C2CCCCCCC2)cc1OC -11.7% [at 0.005 µM, 100% = signal doubled over neutral wells]
COc1ccc(CCN(C)C(=O)CCNS(=O)(=O)c2ccccc2C(F)(F)F)cc1OC -10.8% [at 0.135 µM, 100% = signal doubled over neutral wells]
COc1ccc(CCN=C(N)NS(=O)(=O)c2ccc(C)c(C)c2)cc1OC 23.8% [at 0.0016 µM, 100% = signal doubled over neutral wells]
COc1ccc(CCNS(=O)(=O)c2ccc(Cl)s2)cc1OC 28.1%
COc1ccc(CCNc2ccncn2)cc1OC -13.5% [at 0.0016 µM, 100% = signal doubled over neutral wells]
Cc1ccc(NC(=O)[C@@H](Cc2ccccc2)NC(=O)[C@H]2O[C@@H](n3ccc(=O)[nH]c3=O)[C@H](O)[C@@H]2O)cc1C -17.1% [at 0.015 µM, 100% = signal doubled over neutral wells]
COc1ccc(NC(=O)C2CCCN2S(=O)(=O)c2ccc3c(c2)CC(C)N3C(C)=O)cc1OC (centres undefined) -19.4% [at 0.005 µM, 100% = signal doubled over neutral wells]
COc1cccc(NC(=O)CN(C)C(=O)Cn2[nH]c(=O)c3ccccc3c2=O)c1 -27.7% [at 1.2 µM, 100% = signal doubled over neutral wells]
COc1cc2c(cc1OC)C(CSc1ccccc1C(=O)O)=NC(C)(C)C2 30.8%
O=C(NCC1(O)CCCCC1)C1CCC(=O)N(Cc2ccccc2F)C1 (centres undefined) -16.4%
CN(C(=O)COC(=O)c1cccs1)c1ccccc1 -16.8% [at 0.0016 µM, 100% = signal doubled over neutral wells]
CCOC(=O)c1sc(NC(C)=O)nc1-c1ccccc1 -16.3% [at 0.046 µM, 100% = signal doubled over neutral wells]
O=C(Nc1cccnc1)c1cnn2c(C(F)F)cc(C3CC3)nc12 30.2% [at 11 µM, 100% = signal doubled over neutral wells]
Cc1cc(C(F)F)n2ncc(C(=O)NCc3ccc(F)cc3)c2n1 -18% [at 1.2 µM, 100% = signal doubled over neutral wells]
COc1ccc(-c2cc(NC=O)c3ncc(-c4ccc(OC)c(OC)c4)n3c2)cc1 90% [at 3.8 µM, 100% = signal doubled over neutral wells]
CC(=O)Nc1cc(-c2ccc(N3CCN(C)CC3)cc2)cn2c(-c3cccc(C(=O)N(C)C)c3)cnc12 -24% [at 0.046 µM, 100% = signal doubled over neutral wells]
COc1ccc(CNC(=O)CN2C(=O)NC3(CCCCCC3)C2=O)cc1 -13.8% [at 0.005 µM, 100% = signal doubled over neutral wells]
CCC(O)c1nc2ccccc2n1CCc1ccccc1 (centres undefined) -18.7% [at 0.005 µM, 100% = signal doubled over neutral wells]
CC1Cc2ccccc2N1C(=S)NC(=O)c1cccc(Br)c1 (centres undefined) -15.5% [at 0.005 µM, 100% = signal doubled over neutral wells]
CCOC(=O)c1nc2nc(-c3cccs3)cc(C(F)(F)F)n2n1 -16% [at 0.135 µM, 100% = signal doubled over neutral wells]
Cc1c(Cc2ccccc2)sc(NC(=O)C(C)(C)C)c1C(N)=O -18.8% [at 0.015 µM, 100% = signal doubled over neutral wells]
COc1ccc(/C(C)=N/Nc2ccc(C(=O)O)cc2)cc1OC 24.3%
COc1ccc(C(=O)/C=C2\NCCc3cc(OC)c(OC)cc32)cc1OC 24%
C=CCN1C(=O)c2n[nH]c(COC)c2C1c1ccc(F)cc1 (centres undefined) -25.3% [at 0.015 µM, 100% = signal doubled over neutral wells]
Cc1cc(=O)oc2c3c(cc(OCC(=O)NC(C)C)c12)OC(C)(C)CC3 34% [at 0.42 µM, 100% = signal doubled over neutral wells]
CC(=O)Nc1ccc(-c2ccnc3c2CC(C)(C(=O)Nc2cccc(OC(F)(F)F)c2)O3)cc1 (centres undefined) -44.4%
Nn1c(-c2ccccc2)cc(-c2ccccc2)cc1=O 27.3%
CNc1nc(OCC#N)nc(N2CCCCC2)n1 25%
COc1ccc(C(=O)N2CCc3cc(OC)c(OC)cc3C2c2ccc(OC)c(OC)c2)cc1OC (centres undefined) 24.4% [at 0.005 µM, 100% = signal doubled over neutral wells]
COc1cc2c(cc1OC)CN(C(=O)Cc1ccccc1)CC2 -21.2%
Cc1ccccc1SC1CCN(C(=O)C2CCC(=O)N(C3CC3)C2)CC1 (centres undefined) -25.3%
CCOc1ccc(OCCC(=O)N(CC)CC(=O)NCc2cccs2)cc1 -21% [at 11 µM, 100% = signal doubled over neutral wells]
O=C(CC(NC(=O)c1ccccc1)c1ccccc1)Nc1cccc2ccccc12 (centres undefined) -27.5%
Nc1[nH]c(C(=O)c2ccccc2)c(-c2c(F)cccc2F)c1C(=O)c1ccc(Cl)c(Cl)c1 53.9%
C#Cc1cccc(-n2nnc(C(=O)OC)c2-c2ccccc2)c1 -13.8% [at 0.42 µM, 100% = signal doubled over neutral wells]
COc1ccc(CCC(=O)NC2CCC(C)CC2)cc1 (centres undefined) -13.6% [at 0.135 µM, 100% = signal doubled over neutral wells]
COC(=O)C1=C(C)NC(=S)NC1c1ccc(OC)cc1 (centres undefined) -18.4% [at 0.135 µM, 100% = signal doubled over neutral wells]
c1ccc2c(NCC3CCCO3)nc(N3CCCCC3)nc2c1 (centres undefined) -16.1% [at 3.8 µM, 100% = signal doubled over neutral wells]
CC1=CC(c2ccccc2)n2nc(NC(=O)CCC(=O)O)nc2N1 (centres undefined) -12.8% [at 1.2 µM, 100% = signal doubled over neutral wells]
CC(=O)c1ccc(OCC(=O)N(C2CCCCC2)C2CCS(=O)(=O)C2)cc1 (centres undefined) -11% [at 0.0016 µM, 100% = signal doubled over neutral wells]
CN(C)CCCN(C(=O)CCOc1ccccc1)c1nc2ccc(F)cc2s1 -14.1% [at 0.015 µM, 100% = signal doubled over neutral wells]
CCN(Cc1ccccc1)S(=O)(=O)c1ccc(C(=O)Nc2nnc(C)o2)cc1 39.3% [at 3.8 µM, 100% = signal doubled over neutral wells]
COc1cc2c(cc1OC)CN(C(=O)CNS(=O)(=O)c1ccc(C)c(C)c1)CC2 13.4% [at 11 µM, 100% = signal doubled over neutral wells]
COc1ccccc1-c1cnc2c(c1)C(=O)N([C@H](C)CO)C[C@@H](C)[C@@H](CN(C)C(C)=O)O2 35.5% [at 0.015 µM, 100% = signal doubled over neutral wells]
O=C(NC1CCCCC1)c1cccnc1Sc1ccccc1 -28.1% [at 0.015 µM, 100% = signal doubled over neutral wells]
CCCCc1nc(NCCN)c(C#N)c2c1CSC(C)(C)C2 -17.6% [at 0.046 µM, 100% = signal doubled over neutral wells]
O=C(Nc1ccc(Br)cc1)c1cc2ccccn2n1 -31.1% [at 0.42 µM, 100% = signal doubled over neutral wells]
O=C(NC(=S)NCC1CCCO1)c1ccc(Cl)cc1Cl (centres undefined) -19.4% [at 0.005 µM, 100% = signal doubled over neutral wells]
O=C(OCc1c(-c2ccccc2)ncc2ccccc12)c1cccs1 -36.4% [at 11 µM, 100% = signal doubled over neutral wells]
CCc1nc2ccc(C(=O)N(C)CCCN(C)C)cn2c1N(C=O)CCC(C)C -21.2% [at 1.2 µM, 100% = signal doubled over neutral wells]
O=C(O)CNS(=O)(=O)c1ccc2c(c1)Cc1cc(S(=O)(=O)NCC(=O)O)ccc1-2 -16.4% [at 0.0016 µM, 100% = signal doubled over neutral wells]
Cc1cc(-c2ccc(Br)cc2)n2nc(C)cc2n1 -25.9% [at 0.005 µM, 100% = signal doubled over neutral wells]
